Bioassay records deposited in PubChem BioAssay by National Center for Advancing Translational Sciences (NCATS).
MARV entry inh – inhibitors of Marburg virus binding or cell entry | Marburg virus pseudotyped entry inhibition, cell reporter | Potency, µM (series often up to 37.8 µM), for inactives: top-dose activity change, negative = inhibition, most hits filed as inhibitors | 300,000 tested, 1.8% active | AID 540276; calls by dose curve; tested in HEK293 cells; further: potency means the concentration at half of the fitted maximal effect; on the % scale 0 is the no-effect control and ±100 the full control effect
Cycloheximide cs – counter-screen hit for Shiga toxin inhibitors, cycloheximide | max response, % | 300,000 tested, 12% active | cell reporter, cycloheximide protein synthesis inhibition counterscreen; in the data active means max response mostly above about 13%, no sharp cut-off; inactive means mostly below about 14%; further: read at 38.3 µM for the half of the compounds with a filed dose; 0% is about no effect
LASV entry inh – blocks Lassa virus binding to or entry into cells; Lassa virus pseudotype entry inhibition, cell reporter; Potency, µM (titrated, usually from 37.9 µM), inactives show top-dose activity change, negative = inhibition, most hits filed as inhibitors; 300,000 tested, 1.2% active; calls by dose curve; tested in HEK293 cells; further: potency means the concentration at half of the fitted maximal effect; on the % scale 0 is the no-effect control and ±100 the full control effect; nearly all actives have a fitted effect of over 50% in size
Shiga toxin inh – inhibitors of Shiga toxin in Vero cells; Vero cells, Shiga toxin protein synthesis inhibition reporter; 290,000 tested, 9.2% active; AID 2315; inhibition, % at 38.7 µM; in the data active means inhibition mostly above about 28%, no sharp cut-off; inactive means mostly below about 43%; further: 0% is about no effect
Starred values were filed as active, the others as inactive; ? = inconclusive; nt = no result given; [ ] = dose if it differs, or a comment. Compounds with a hit are over-represented: about 12% of the library has one in this group of screens.

SMILES	MARV entry inh	Cycloheximide cs	LASV entry inh	Shiga toxin inh
O=C(/C=C/c1ccc(Cl)cc1Cl)N1CCN(c2ccccc2[N+](=O)[O-])CC1	1%	9	?	18
C=C(C[C@@]1(C(=O)OC)C=C[C@@H](C)[C@H](c2ccccc2Br)N1C(=O)C(F)(F)F)c1ccccc1	-14%[14.2 µM]	nt	nt	nt
O=C(NCCCc1ccccc1)C1CCC(=O)N(Cc2ccc(Cl)cc2)C1 (stereo not drawn)	7%	36*	-13%	38*
Cc1ccc(C)n1-c1ccc(C(=O)Nc2ccccc2F)cc1	-26%[46.1 µM]	57*	?	102*
COC(=O)c1ccc(NC(=S)NC2CC3CCC2C3)cc1 (stereo not drawn)	?	41*	5%	104*
CCn1cc(CNC(=O)C2CCC(=O)N(Cc3ccc(Cl)cc3)C2)cn1 (stereo not drawn)	nt	-2	nt	-3
COc1ccc(/C=C/C(=O)c2c(OC)cc(O)cc2OC)cc1	nt	36*	nt	65*
CN1CCCN(C(=O)/C=C/c2ccc(Cl)cc2Cl)CC1	nt	25*	nt	28
Cc1cnc(C(=O)N2CCN(S(=O)(=O)c3cccc(Br)c3)CC2)cn1	3%[46.1 µM]	nt	-10%[46.1 µM]	nt
Cc1ccc(C(=O)O[C@H](C(=O)O)[C@@H](OC(=O)c2ccc(C)cc2)C(=O)O)cc1 (tested in a mixture with another compound)	-1%	nt	8%	nt
N#C/C(=C\c1ccc2c(c1)OCCO2)C(=O)NC1CCCCC1	25%	39*	13%	24
O=C(CSc1ccc(-c2cccs2)nn1)Nc1ccccc1	?	14	1%	49
CCn1cc(Cl)c(C(=O)Nc2nccs2)n1	?	33*	-14%[46.1 µM]	32*
COc1ccc(/C=N/NC(=O)c2ccco2)cc1Cn1nc(C)c([N+](=O)[O-])c1C	?	9	-3%	-10
COc1ccc(-c2csc(Nc3ccccc3)[n+]2Cc2ccccc2)cc1	nt	38*	nt	55*
S=C(NCc1ccncc1)Nc1ccc(Cl)cc1Cl	12%	8	-10%	3
CCc1ccc(NC(=O)CC2C(=O)N(c3ccc(F)cc3)C(=O)N2Cc2ccc(F)cc2)cc1 (stereo not drawn)	nt	nt	0%[46.1 µM]	nt
CSCCOC(=O)COc1ccc(/C=N/NC(=O)c2nn(C)cc2Cl)cc1	0%	28*	17%	59*
CCC(C)(C)NCC(=O)Nc1ccc(OC(F)(F)F)cc1	-11%[46.1 µM]	15*	6%	35
C/C(N)=C(/C#N)C(=O)COC(=O)Cc1coc2ccc3ccccc3c12	?	-1	-7%	-8
CCNC(=S)N1CCC(c2nc3ccccc3s2)CC1	-22%	-4	7%	-7
O=C(C1CCCN1S(=O)(=O)c1cccc2cccnc12)N1CCn2c1nc1ccccc12 (stereo not drawn)	-10%	-3	11%	-11
O=C(C1CC(=O)N(c2ccc(F)cc2)C1)N1CCCCCC1 (stereo not drawn)	-4%[46.1 µM]	-4	21%[46.1 µM]	3
CCN1CCN(c2ncnc3c2cnn3-c2ccccc2)CC1	nt	21	nt	43
O=C(NCc1nc2ccccc2[nH]1)C1=C[C@@H](c2ccc(Br)cc2)C[C@@H](OCCCCO)O1	nt	-3	nt	-6
SMILES	MARV entry inh	Cycloheximide cs	LASV entry inh	Shiga toxin inh
CCNS(=O)(=O)c1ccc(NC(=S)NCC2CCCO2)cc1 (stereo not drawn)	3%[46.1 µM]	4	-14%	-10
COc1ccc(CCNC(=O)C2COc3ccccc3O2)cc1OC (stereo not drawn)	2%[46.1 µM]	nt	-11%[46.1 µM]	nt
Nc1c(-c2ccccc2)cnc2cc(-c3ccccc3)nn12	nt	24*	nt	36*
Cc1ccccc1CN1CCc2nc(N3CCN(c4ccccn4)CC3)ncc2C1	nt	nt	-28%[46.1 µM]	nt
O=C(O)c1ccc(Nc2nc(-c3cccnc3)cs2)cc1	?	2	?	15
CN(C)C=Nc1ccc2nn(-c3ccccc3)nc2c1	?	43*	?	93*
CCCCn1c(N)c(N(CCC(C)C)C(=O)c2ccc([N+](=O)[O-])s2)c(=O)[nH]c1=O	-22%[46.1 µM]	nt	7%	nt
C/C(=N\Nc1nc(N)cc(Cl)n1)c1ccc(F)cc1	nt	41*	nt	70*
CC(C)OC(=O)c1cccc(-c2ccc(C=O)o2)c1	?	77*	?	80*
CCN1C(=O)/C(=C2\C=CC3=C(CCCC3)N2CC)SC1=S	-7%	nt	nt	nt
O=c1[nH]c(CSc2ccccn2)nc2c1oc1ccccc12	?	49*	5.6µM*	91*
CCC1SC(=NC(=O)c2ccc(Cl)c(Cl)c2)NC1=O (stereo not drawn)	-3%	20*	17%	43
Cc1[nH]n2c(=O)cc(C(C)C)nc2c1-c1ccccc1	?	-3	-11%	-15
Cc1cccc(C(=O)N2CCC(=O)N(C(COCc3ccccc3)Cc3ccccc3)CC2)c1 (stereo not drawn)	1%	-3	5.8µM*	-22
CCCCCN=Cc1c(C)[nH]n(-c2nc3ccccc3s2)c1=O	?	16*	?	9
CN(Cc1ccccc1)C(=O)COc1ccccc1Cl	nt	5	nt	-5
